The source of these data is PubChem BioAssay (NCATS).

Several values for one entry are separate records, joined by “and”; a condition that tells them apart may be missing. Equal entries are not always repeated. Records with an inconclusive call do not appear. Activity calls are given as the source filed them. Calls come from the whole dose curve; as a rule, active = well fitted cell-killing curve with a large enough effect; inconclusive = small, poorly fitted or top-dose-only effect, or effect the other way; inactive = no such curve, though single readings can be large or run the other way.
Potency is the fitted concentration of half-maximal effect.

The assay is described as follows: Viability qHTS for spleen associated tyrosine kinase inhibitor (SYKi) drug resistant MV4-11 cells (AID 1963824). Note: nearly all actives have a fitted effect of over 35% in size. The note with it: SYKi-resistant MV4-11 viability, CellTiter-Glo, 72 h; series mostly up to 45 µM. The procedure, abridged: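 SYK inhibitor-resistant MV4-11 AML cells, 500 per well, added to predispensed compounds and incubated 72 hr at 37 C, 5% CO2. Viability measured by CellTiter-Glo luminescence after 10 min at room temperature.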
For `Cc1nc([C@](C)(O)CO)sc1-c1cnc(N)c(O[C@H](C)c2cc(F)ccc2-n2nccn2)c1`, the Potency was 8.33 µM (active). For `CNCC[C@H](Oc1cccc2ccccc12)c1cccs1` the value was 26.6 µM (active); for `CCCc1ccc(OCC(=O)N2CCN(C(=O)COc3ccc(CCC)cc3OC)CC2)c(OC)c1`, “inactive”; for `CC1=C(/C=C/C(C)=C/C=C/C(C)=C/C(=O)Nc2ccc(O)cc2)C(C)(C)CCC1`, 2.66 µM (active) and 7.42 µM (active).

With `CCCOc1ccc(CCc2nc3cc(-c4c(C)noc4C)ccc3n2CCN2CCOCC2)cc1`, the Potency was 5.25 µM (active). `O=C(/C=C/c1ccccc1)NCCO`: the Potency result is “inactive”. Next, `COc1ccc(S(=O)(=O)N[C@@H](CNc2nc(C)nc(N3CCC(c4ccc5c(n4)NCCC5)CC3)c2C)C(=O)O)cc1`: “inactive”. For `Fc1ccc2[nH]ccc2c1-c1nc(N2CCOCC2)c2sc(CN3CCN(CC4CC4)CC3)cc2n1` the value was 5.9 µM (active). In the case of `CCN(CC)CCNc1ccc(CO)c2sc3ccccc3c(=O)c12`, the Potency is 3.76 µM (active). Next, `O=C(NOCCO)c1ccc2cncn2c1Nc1ccc(I)cc1F`: 0.105 µM (active); `CC(C)[N+](C)(C)CC(O)COc1cccc2ccccc12` (stereo not given): “inactive”. Consider `CCN(C)S(=O)(=O)Nc1ccc(F)c(C(=O)c2c[nH]c3ncc(-c4cnc(C5CC5)nc4)cc23)c1F`, for which the Potency is 4.68 µM (active).

As to `NC(N)=NN=C(/C=C/c1ccc([N+](=O)[O-])o1)/C=C/c1ccc([N+](=O)[O-])o1`, the Potency was 5.31 µM (active). For `CC[C@H](NC(=O)[C@H](C)NC)C(=O)N1C[C@@H](O)C[C@H]1Cc1c(-c2[nH]c3cc(F)ccc3c2C[C@@H]2C[C@H](O)CN2C(=O)[C@H](CC)NC(=O)[C@H](C)NC)[nH]c2cc(F)ccc12` the value was 0.0074 µM (active); for `Nc1ncc(C(=O)NC2CN(C(=O)C3CC3)C2)c2ccc(-c3cccc(F)c3)nc12`, 7.42 µM (active). Next, `CN1CCN(c2ccc(Nc3ncc4cc(C#N)c(=O)n(C5CCCC5)c4n3)cc2)CC1`: 0.235 µM (active). Consider `COC(=O)[C@H]1[C@@H](O)[C@@]2(O)c3c(OC)cc(O[C@@H]4O[C@@H]([C@@H](O)CO)CO[C@H]4OC)cc3O[C@@]2(c2ccc(OC)cc2)[C@@H]1c1ccccc1`, for which the Potency is 1.66 µM (active). Next, `C=C1C(=O)O[C@@H]2[C@H]3O[C@]3(C)CC/C=C(\C)CC[C@@H]12`: 1.86 µM (active); `CCNC(=O)NCCCOc1cccc(CN2CCCCC2)c1`: “inactive”; `O=C(Oc1cccc2cccnc12)c1ccccc1`: “inactive”. Next, `CC(=O)Oc1ccc2c(c1)CC[C@@H]1[C@@H]2CC[C@]2(C)[C@@H](O)CC[C@@H]12`: 15 µM (active). For `O=c1cc(-c2ccccc2)oc2ccccc12` the value was 21.5 µM (active); for `CN(C(=O)CN(CCO)CC(=O)N(C)C(C)(C)Cc1ccccc1)C(C)(C)Cc1ccccc1`, 9.44 µM (active); for `Cc1ccc(C(=O)OCc2ccc([C@@H](CN)C(=O)Nc3ccc4cnccc4c3)cc2)c(C)c1`, 2.29 µM (active). Consider `CCC(=O)c1ccc2c(c1)N(CCCN(C)C)c1ccccc1S2`, for which the Potency is 21.1 µM (active). Next, `CC1CCc2cc(F)cc3c(=O)c(C(=O)O)cn1c23` (stereo not given): 6.68 µM (active).

Take `O=C(N/N=C/c1ccc([N+](=O)[O-])o1)c1ccc(O)cc1`: the Potency was 16.8 µM (active).

On to `CCNCCS(=O)(=O)NC[C@@]1(c2ccccc2)SC(NC(=O)C(C)(C)C)=NN1C(=O)C(C)(C)C`, for which the Potency was 0.003 µM (active).

Regarding `COc1ccc2[nH]c(S(=O)Cc3ncc(C)c(OC)c3C)nc2c1` (stereo not given), the Potency is 1.64 µM (active).

On to `COCCOc1ccc(N2CCN(CCn3ncc4c3nc(N)n3nc(-c5ccco5)nc43)CC2)cc1`, for which the Potency is 0.103 µM (active). For `O=C(O)c1ccccc1Nc1cccc(C(F)(F)F)c1` the value was “inactive”. For `O=C(OCCOCCO)c1ccccc1Nc1cccc(C(F)(F)F)c1` the value was 14.6 µM (active). `COC(=O)C(c1ccccc1Cl)N1CCc2sccc2C1` (stereo not given): the Potency entry is “inactive”. Consider `Cc1cc2cc(Oc3ccnc(Nc4cccc(CS(=O)(=O)NCCN(C)C)c4)n3)ccc2[nH]1`, for which the Potency was 1.86 µM (active). As for `c1cc(-c2cnn3cc(-c4ccc(N5CCNCC5)cc4)cnc23)c2cccnc2c1`, the Potency was 0.92 µM (active). For the molecule `O=C(NOCC(O)CO)c1ccc(F)c(F)c1Nc1ccc(I)cc1F` (stereo not given), the Potency is 0.148 µM (active). Next, `CN1CCCN=C1COC(=O)C(O)(c1ccccc1)C1CCCCC1` (stereo not given): “inactive”; `CO/N=C(/C(=O)N[C@@H]1C(=O)N2C(C(=O)OCOC(=O)C(C)(C)C)=C(C)CS[C@H]12)c1csc(N)n1`: 23.7 µM (active); `O=C(O)CNC(=O)CNC(=O)CNC(=O)CSC(=O)c1ccccc1`: “inactive”. Next, `CC(=O)Nc1cc(Oc2ccc3c(nc(Nc4ccc(F)cc4F)n3C)c2C)ccn1`: 1.66 µM (active).
